Results filed as inconclusive are left out. The source made the active and inactive calls. Rule for the calls, unless noted: active = hit-call score of the fitted dose curve at least 0.9, where 1 is the maximum; inactive = score below 0.9.

The first assay in a line: CCTE_Simmons_MITO_basal_resp_rate: CCTE's HepG2 Seahorse XF Respirometric Screening Assay at Basal Respiratory State, Simmons Lab (AID 2284001). The note with it: actives raise or lower the signal. Summed up: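 Basal-phase OCR of HepG2 cells on a Seahorse XF96, analysed by bidirectional fit relative to DMSO vehicle; chemicals at 7 concentrations, 125 nM–100 uM final; three biological replicates; fenpyroximate and 2,4-dinitrophenol positive controls.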
As usually defined, the AC50 is the concentration giving half of the maximal activity seen. Consider `COc1ccc2c(c1)c(CC(=O)O)c(C)n2C(=O)c1ccc(Cl)cc1`, for which the AC50 is 13.4 µM (active).

For `COc1cc(S(=O)(=O)O)c(C)cc1N=Nc1c(O)ccc2cc(S(=O)(=O)O)ccc12`, the AC50 is 38.7 µM (active).

For `CC(C)(C)c1cc(O)c(C(C)(C)C)cc1O`, the AC50 was 18.3 µM (active).

On to `CN[C@H]1CC[C@@H](c2ccc(Cl)c(Cl)c2)c2ccc(S(N)(=O)=O)cc21`, for which the AC50 is 25.6 µM (active).

In the case of `Cc1oc(-c2ccccc2)nc1CCOc1cccc2c1ccn2CCC(=O)O`, the concentration at half-maximal activity (AC50) is 3.11 µM (active).

In the case of `Cc1c(C(=O)O)c(O)cc2c1C(=O)c1c(O)c([C@@H]3O[C@H](CO)[C@@H](O)[C@H](O)[C@H]3O)c(O)c(O)c1C2=O`, the outcome was inactive.

`Cc1cccc(Nc2cc(Cl)nc(SCC(=O)O)n2)c1C`: the result was inactive.

For `C=CCOC(=O)c1ccccc1C(=O)OCC=C`, the AC50 is 36.2 µM (active).

In the case of `CCCCC(CC)COC(=O)CC(C(=O)OCC(CC)CCCC)S(=O)(=O)O` (stereo not given), the result was inactive.

The next assay is described as follows: CCTE_Simmons_MITO_viability: CellTiter-Glo Viability Assessment for CCTE's HepG2 Seahorse XF Respirometric Screening Assay [post-hoc], Simmons Lab (AID 2284007; active = hit-call score of the fitted dose curve at least 0.9, where 1 is the maximum;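 for AC50: cells exposed to chemical for 90 min before the ATP read; actives lower ATP signal relative to DMSO baseline meaning reduced viability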).
Details: not given
A digest of the protocol:
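Luciferase-coupled ATP luminescence, single endpoint. HepG2, post-respirometry. Compound 125 nM–100 uM final, 7 conc., 90 min. n=3 biological, technical singles. DMSO vehicle/baseline; dichlone 10 nM–100 uM, 8 conc., as positive control.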
(In ATP-based viability assays light output follows the ATP content of the culture.)
On to `COc1ccc2c(c1)c(CC(=O)O)c(C)n2C(=O)c1ccc(Cl)cc1`, for which the call was inactive.

Turning to `COc1cc(S(=O)(=O)O)c(C)cc1N=Nc1c(O)ccc2cc(S(=O)(=O)O)ccc12`, the AC50 is 50 µM (active).

Regarding `CC(C)(C)c1cc(O)c(C(C)(C)C)cc1O`, the outcome was inactive.

Take `CN[C@H]1CC[C@@H](c2ccc(Cl)c(Cl)c2)c2ccc(S(N)(=O)=O)cc21`: the result was inactive.

Consider `Cc1oc(-c2ccccc2)nc1CCOc1cccc2c1ccn2CCC(=O)O`, for which the molecule was called inactive.

Regarding `Cc1c(C(=O)O)c(O)cc2c1C(=O)c1c(O)c([C@@H]3O[C@H](CO)[C@@H](O)[C@H](O)[C@H]3O)c(O)c(O)c1C2=O`, the AC50 was 40.1 µM (active).

`Cc1cccc(Nc2cc(Cl)nc(SCC(=O)O)n2)c1C`: the call was inactive.

`C=CCOC(=O)c1ccccc1C(=O)OCC=C`: the outcome was inactive.

With `CCCCC(CC)COC(=O)CC(C(=O)OCC(CC)CCCC)S(=O)(=O)O` (stereo not given), the AC50 was 56.1 µM (active).

The nature of a further assay: CCTE_Shafer_MEA_acute_spike_number: CCTE's Neural Acute Assay for Total Number of Spikes, Shafer Lab (AID 2284008).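 For AC50: curve fitted for decrease in spike count so AC50 reflects inhibitors.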
Details: not given
A digest of the protocol: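 Rat cortical cultures, DIV 13/15, 37 C. 40 min baseline rec, cpd 0.03-40 uM, 40 min post-dose rec. Band-pass 300-5000 Hz, spike threshold 8x rms; % change in spike count per well, DMSO neg ctrl, loss-of-signal fit.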
Turning to `COc1ccc2c(c1)c(CC(=O)O)c(C)n2C(=O)c1ccc(Cl)cc1`, the result was inactive.

`CC(=O)Oc1ccccc1C(=O)O`: the result was inactive.

Consider `COc1ccc(S(=O)(=O)N2C(=O)[C@@](c3ccccc3OC)(N3C[C@H](O)C[C@H]3C(=O)N(C)C)c3cc(Cl)ccc32)c(OC)c1`, for which the AC50 was 31.8 µM (active).

Consider `CC(C)(C)c1cc(O)c(C(C)(C)C)cc1O`, for which the AC50 was 25.9 µM (active).

Turning to `CN[C@H]1CC[C@@H](c2ccc(Cl)c(Cl)c2)c2ccc(S(N)(=O)=O)cc21`, the outcome was inactive.

As for `Cc1ccc(C)c(O)c1C`, the outcome was inactive.

As to `C=CCOC(=O)c1ccccc1C(=O)OCC=C`, the outcome was inactive.

The values above are taken from PubChem BioAssay (EPA / NIEHS).
